mHTT-CaM PPI inh: disrupts binding of mutant huntingtin to calmodulin. P42858. AlphaScreen His-mHTT/GST-CaM binding, luminescence. inhibition, % at 15 µM. 190,000 tested, 3.6% active;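 further: 0% = both proteins with DMSO and 100% = one protein alone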
Pf apPOL block: Pf-apPOL DNA polymerase inhibition | AID 1794808 | inhibition, % at 10 µM | 210,000 tested, 0.25% active | Recombinant Pf-apPOL, molecular beacon fluorescence, 1.5 h
* = called active by the depositor. Rows were chosen to be rich in hits. Some 3.6% of all compounds tested hit in one or more screens of this group. No stated cut-off is given here; in the data, active means inhibition above about 50%; inactive means the rest.

For CCN(Cc1ccncc1)C(=O)c1ccc(-c2ccc(F)cc2)s1 the results were mHTT-CaM PPI inh 37.0 and Pf apPOL block -0.3.
`COc1ccc(CNc2cccc(F)c2)cc1Br` gave mHTT-CaM PPI inh -65.0 and Pf apPOL block -9.4.
Screening C=C(C)COc1ccc2c(c1)OC(=Cc1cccc(OC)c1)C2=O returned mHTT-CaM PPI inh 72.9* and Pf apPOL block -6.6.
O=C(c1cccc(Cl)c1)N1CCC(=O)N([C@H](COCc2ccccc2)Cc2ccccc2)CC1 was read as mHTT-CaM PPI inh 66.3* and Pf apPOL block -4.1.
`CCCCNC(=O)OCCCN1CCC2(CCC(c3ccccc3)CC2)C1=O` (centres undefined) gave mHTT-CaM PPI inh 9.6 and Pf apPOL block -5.7.
O=C(Nc1ccc(F)cc1)c1cc([N+](=O)[O-])nn1Cc1ccccc1 was read as mHTT-CaM PPI inh 3.0 and Pf apPOL block -7.8.
Cn1ccc2c(N3CCCCCC3)cc3c(c21)C1CCC3O1 (centres undefined) was read as mHTT-CaM PPI inh 66.2* and Pf apPOL block 0.0.
Screening O=C1OC(c2ccc(Cl)cc2)=N/C1=C\C=C\c1ccco1 returned mHTT-CaM PPI inh 68.0* and Pf apPOL block 3.8.
For COc1ccc(C2=NN3C(C2)c2cc(Cl)ccc2OC3c2ccncc2)cc1OC (centres undefined) the results were mHTT-CaM PPI inh 45.0 and Pf apPOL block -1.1.
Screening COc1ccc(C2CC(c3cccc(F)c3)=NN2C(=O)CN2CCOCC2)cc1 (centres undefined) returned mHTT-CaM PPI inh 73.7* and Pf apPOL block -4.6.
`O=C(NCc1ccc(-n2ccnc2)cc1)c1ccoc1` gave mHTT-CaM PPI inh 0.9 and Pf apPOL block -1.3.
`O=C(NCc1ccccc1)c1cc2cn(C3CC3)cc2s1` gave mHTT-CaM PPI inh 42.3 and Pf apPOL block 18.0.
`CC(C)(C)c1[nH]nc2c1C(c1ccc(C(F)(F)F)cc1)C(C#N)=C(N)O2` (centres undefined) gave mHTT-CaM PPI inh 8.0 and Pf apPOL block 1.7.
For CC1(C)Oc2ccccc2C2CC(c3cccs3)=NN21 (centres undefined) the results were mHTT-CaM PPI inh 50.0 and Pf apPOL block -5.2.
Screening COc1ccc(-c2nnc(NC(=O)CCCS(=O)(=O)Cc3ccccc3)o2)c(OC)c1 returned mHTT-CaM PPI inh 8.4 and Pf apPOL block 0.6.
Screening CSc1ccc(N2CC(c3nnc(NC(=O)c4cccc(C)c4)o3)CC2=O)cc1 (centres undefined) returned mHTT-CaM PPI inh 3.0 and Pf apPOL block -3.8.
`Cc1ccc2nc(SCC(=O)Nc3cccc(Cl)c3C)[nH]c2c1` gave mHTT-CaM PPI inh 16.0 and Pf apPOL block 6.1.
`COc1ccc(CCC(=O)N2CCC3(C2)C(=O)Nc2ccccc23)cc1` (centres undefined) gave mHTT-CaM PPI inh -6.7 and Pf apPOL block -4.1.
`O=C(NCCCN1CCC(Cc2ccccc2)CC1)C1CCCN(c2ccncc2)C1` (centres undefined) gave mHTT-CaM PPI inh 49.9 and Pf apPOL block -6.0.
`Cc1ccc(C(O)C#CC(O)(c2ccccc2)c2ccccc2)o1` (centres undefined) gave mHTT-CaM PPI inh 57.5* and Pf apPOL block -9.4.
Cc1ccc(C2=NC3(CCN(C)CC3)NC(c3cc(Br)ccc3O)C2)cc1 (centres undefined) was read as mHTT-CaM PPI inh 26.4 and Pf apPOL block -3.4.
For Cc1nc(C(=O)Nc2cc(F)ccc2Cl)c(C)o1 the results were mHTT-CaM PPI inh -17.1 and Pf apPOL block 5.6.
Cc1ccc(C)c(N(C)S(=O)(=O)c2ccc3[nH]cc(C(=O)NCc4ccccn4)c(=O)c3c2)c1 was read as mHTT-CaM PPI inh 1.0 and Pf apPOL block -10.1.
For O=C(CCCCCn1nnc2ccccc2c1=O)NC1CCCC1 the results were mHTT-CaM PPI inh 15.0 and Pf apPOL block -4.6.
`O=C1N=C(N2CCOCC2)S/C1=C/C1=Cc2ccccc2OC1` gave mHTT-CaM PPI inh 52.0* and Pf apPOL block -5.0.
`Cc1c(C(=O)N2CCN(c3ccc(Cl)cc3[N+](=O)[O-])CC2)oc2ccccc12` gave mHTT-CaM PPI inh 61.0* and Pf apPOL block 8.1.
For N#CC1=C(N)Oc2cc(O)c(C=Nc3ccc(Br)cc3)cc2C1c1ccco1 (centres undefined) the results were mHTT-CaM PPI inh 100.0* and Pf apPOL block 0.6.
`Cc1ccc(-c2csc(N)c2C(N)=O)cc1C` gave mHTT-CaM PPI inh 29.8 and Pf apPOL block 0.1.
`COc1ccc(Cl)cc1NC(=O)C(Cc1ccccc1)N1C(=O)C2C3C=CC(C3)C2C1=O` (centres undefined) gave mHTT-CaM PPI inh 51.0* and Pf apPOL block -2.4.
Screening Nc1c(Br)cc(Cl)c2c1C(=O)c1ccccc1C2=O returned mHTT-CaM PPI inh 18.0 and Pf apPOL block 4.8.
Cc1ccccc1NC(=O)c1ccc(-c2ccsc2)nc1 was read as mHTT-CaM PPI inh 2.0 and Pf apPOL block 58.7*.
COc1nccnc1N1CCC(NC(=O)c2ccc3c(c2)OCO3)C1 (centres undefined) was read as mHTT-CaM PPI inh -2.1 and Pf apPOL block 0.6.
`COCCNC(=O)c1ccccc1N(Cc1ccccc1)S(=O)(=O)c1ccccc1` gave mHTT-CaM PPI inh 8.8 and Pf apPOL block 7.1.
`COc1ccc(-c2nnc(NC(=O)c3ccc(S(=O)(=O)N4CCOCC4)cc3)o2)c(OC)c1` gave mHTT-CaM PPI inh 54.0* and Pf apPOL block 5.9.
`CCc1ccc(S(=O)(=O)N2CCN(Cc3noc4ccccc34)CC2)cc1` gave mHTT-CaM PPI inh -10.2 and Pf apPOL block 0.0.
C=CSc1sc(Cl)c(N2CCCC2)c1[N+](=O)[O-] was read as mHTT-CaM PPI inh 75.0* and Pf apPOL block 6.1.
NS(=O)(=O)c1ccc(CNC(=O)COc2ccccc2)cc1 was read as mHTT-CaM PPI inh -0.8 and Pf apPOL block -8.8.
`Cc1cc(C)nc(NC(c2ccco2)c2ccc3cccnc3c2O)n1` (centres undefined) gave mHTT-CaM PPI inh 100.0* and Pf apPOL block -3.2.
For Cc1ccc(Cl)cc1N1CCN(C(=O)C2CCN(c3ccncc3)CC2)CC1 the results were mHTT-CaM PPI inh 100.2* and Pf apPOL block 1.8.
For CN(Cc1ccccc1)C(=O)c1ccnc(N2CCNC(c3ccccc3)C2)c1 (centres undefined) the results were mHTT-CaM PPI inh -2.2 and Pf apPOL block 0.3.
Screening Cc1ccc(NC(=O)C2CN(S(=O)(=O)C3CC3)CC23CCCCC3)c(C)c1 (centres undefined) returned mHTT-CaM PPI inh 7.0 and Pf apPOL block 7.7.
`O=C(c1ccc(F)c(F)c1)N1CCC(CCOc2ccccc2F)CC1` gave mHTT-CaM PPI inh -31.8 and Pf apPOL block -0.4.
Screening Cc1ccc(CNc2ccc3c(c2)OCO3)cc1 returned mHTT-CaM PPI inh 100.5* and Pf apPOL block 0.5.
For CC1=CC(=O)C=C/C1=N\OC1=C(O/N=C2\C=CC(=O)C=C2C)C(=O)c2ccccc2C1=O the results were mHTT-CaM PPI inh active and Pf apPOL block 6.1.
CC1CCN(S(=O)(=O)c2ccc(C(=O)Nc3nc4c(s3)Cc3ccccc3-4)cc2)CC1 was read as mHTT-CaM PPI inh 10.0 and Pf apPOL block -9.6.
For CC1=NN(c2nc(-c3ccccc3)cs2)C(=O)/C1=C/c1ccco1 the results were mHTT-CaM PPI inh 76.0* and Pf apPOL block 8.7.
N=C1S/C(=C\c2ccc(-c3ccc(Cl)cc3C(=O)O)o2)C(=O)N1c1nccs1 was read as mHTT-CaM PPI inh 75.0* and Pf apPOL block -1.8.
`COC(=O)C1CN(CCc2ccccc2)CCS(=O)(=O)N1Cc1ccccc1` (centres undefined) gave mHTT-CaM PPI inh 12.3 and Pf apPOL block -2.9.
CC(=O)N1CCN(c2nc3c(s2)CC(C(=O)Nc2ccccc2)CC3)CC1 (centres undefined) was read as mHTT-CaM PPI inh 27.5 and Pf apPOL block -0.9.
